# Assay outcomes (PubChem)
# C-LANA FP: KSHV C-LANA DNA binding inhibition. MBP-C-LANA/FAM-LBS DNA binding, fluorescence polarization. inhibition, % at 9 µM. hit rate 0.078% among 340,000. AID 504423;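 active = highest replicate inhibition at or above 60% at 9 µM, even if other replicates fall short; inactive = all replicates below 60% inhibition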;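 also: 0% = neutral control wells and 100% = 4 µM acridine orange control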
# RTF Ca sens inh: cardiac RTF calcium desensitization | P19429+P45379 | IANBD-labeled cardiac RTF, Ca2+ fluorescence | inhibition, % at 7.15 µM | hit rate 0.12% among 340,000;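 active = inhibition above the mean inhibition of all tested compounds plus 3 SD, cut at about 17% in these data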;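 also: assay run at fixed EC70 calcium of 1.6 mM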
# IDE act: activators of human insulin-degrading enzyme in cells | AID 493087 | hit rate 0.073% among 340,000 | P14735 | activation, % at 5.96 µM | HEK cells, FAbeta-B cleavage, fluorescence polarization; 0% vehicle, 100% cell-free pure enzyme wells;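 active = activation above the mean of all tested compounds plus 3 SD, set per screening campaign, cut at about 17% in these data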
# IDE inh: inhibits human insulin-degrading enzyme in HEK cells. P14735. FAbetaB cleavage, fluorescence polarization. inhibition, % at 5.59 µM. hit rate 0.41% among 320,000. AID 434962;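 active = percent inhibition above the average of all tested compounds plus 3 SD, set per screening campaign, cut at about 16% in these data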;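 also: IDE supplied by intact live HEK cells; FP after avidin binding of uncleaved biotin substrate so inhibition keeps polarization high; 0% = DMSO wells and 100% = 60 µM reference IDE inhibitor Ii1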
# Keap1-Nrf2 PPI: disrupts human Keap1 binding to Nrf2 peptide | AID 504523 | inhibition, % at 9.4 µM | Keap1 Kelch-Nrf2 peptide fluorescence polarization, 1536-well | hit rate 0.15% among 340,000; in the data active = inhibition above about 12%; inconclusive = no clear call, values can overlap the other calls; inactive = below about 7.3%;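 also: human Keap1 Kelch domain with fluorescein labeled Nrf2 9mer peptide probe; 0% = neutral control wells and 100% = peptide positive control; higher means more block of Keap1 binding to Nrf2 peptide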
# cardiac RTF act: increases calcium sensitivity of human cardiac regulated thin filaments | activation, % at 7.2 µM | IANBD-labeled TnC RTF fluorescence at EC20 calcium; 0% EC20 calcium, 100% full calcium | hit rate 0.24% among 340,000 | AID 493008;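 active = activation above the mean over all tested compounds plus 3 SD, cut at about 30% in these data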;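 also: rise in fluorescence read as greater calcium sensitivity of cardiac thin filaments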
# IDE cell inh cf: confirmation of human insulin-degrading enzyme inhibitors in cells; HEK cells, FAbetaB cleavage, fluorescence polarization; shares compounds with IDE inh; inhibition, % at 5.59 µM; hit rate 51% among 1,200;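 active = mean inhibition across triplicate wells above the cutoff set by the earlier primary insulin-degrading enzyme screen, cut at about 16% in these data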;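 also: 0% = DMSO wells and 100% = 60 µM reference IDE inhibitor Ii1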
# HEK cytotox: kills HEK cells in IDE inhibitor counter-screen; HEK293 cytotoxicity, ATP luminescence; AID 449730; inhibition, % at 5.59 µM; hit rate 28% among 1,200; shares compounds with IDE inh; in the data active = inhibition above about 22%;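 also: 0% = vehicle wells and 100% = reference cytotoxic drug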
# An asterisk follows results filed as active; i = inactive; ? = inconclusive; . = no result given. A selection: hits, their analogues and other compounds. The true share with any hit is near 0.81%.
SMILES,C-LANA FP,RTF Ca sens inh,IDE act,IDE inh,Keap1-Nrf2 PPI,cardiac RTF act,IDE cell inh cf,HEK cytotox
Cc1cc(=O)oc2cc(NC(=O)C(CCCN=C(N)N)NC(=O)OCc3ccccc3)ccc12 (stereo not drawn),-1,-2,0,.,-6,-4,.,.
C=CCOC(=O)C(C(=O)Cc1ccccc1)c1ccccc1 (stereo not drawn),2,-2,2,.,-1,5,.,.
O=S(=O)(c1ccc(NC2CCCc3ccccc32)nc1)N1CCOCC1 (stereo not drawn),0,-2,-3,19*,0,0,7,12
O=C(Nc1cc(S(=O)(=O)N2CCCCC2)ccc1N1CCOCC1)c1ccc(F)cc1,-5,-16,-6,.,-4,8,.,.
C=CCN(C(=O)Cn1c(C(=O)OC)cc2oc(C)cc21)c1ccccc1,-2,-29,-5,-1,-1,7,.,.
Clc1ccc2[nH]c3c(NCCN4CCOCC4)ncnc3c2c1,-2,-9,-3,19*,-7,-6,4,16
C[n+]1cc(C(=O)N2CCCCC2)ccc1/C=C/c1c[nH]c2ccccc12,-53,-147,-38,27*,-212,143*,40*,14
COC1=CC(=Cc2c(N)n3nc(CC(=O)N4CCOCC4)sc3nc2=O)C=C(OC)C1=O,0,-8,-100,121*,-25,12,26*,6
CC(=O)c1cccc(OCC(=O)N2CCN(c3ccc(C(F)(F)F)cn3)CC2)c1,0,6,-19,22*,1,-3,19*,6
O=c1c2cc(F)ccc2sn1-c1ccccc1,-2,9,-25,60*,-1,1,33*,83*
Brc1ccc(-c2nnc(Cc3ccccc3)o2)cc1,.,.,.,1,.,.,.,.
Cc1cc(C)cc(Nc2cnn(C34CC5CC(CC(CC(=O)O)(C5)C3)C4)c(=O)c2Cl)c1,0,1,-31,32*,0,5,18*,12
CCCCCCN1C=CC(=C/C=C(\C#N)C(=O)OCC)C=C1,-24,-262,-114,165*,-93,141*,121*,21
COc1cc(/C=C2\SC(=S)N(C(Cc3ccccc3)C(=O)O)C2=O)ccc1O (stereo not drawn),-23,-8,-58,46*,-17,4,109*,6
COC(=O)C1=C(C(=O)OC)[C@@H]2N(C)c3ccccc3[C@@]23C[C@@H](CO)N(C(=O)NCCBr)C3=N1,0,1,5,2,-5,-6,.,.
CCCS(=O)(=O)c1nc(S(=O)(=O)c2ccc(C)cc2)c(N2CCN(CC)CC2)s1,1,1,4,1,-1,-5,.,.
O=C(Nc1nc(-c2nc3ccccc3s2)cs1)c1ccc(S(=O)(=O)N2CCOCC2)cc1,0,1,4,3,-7,5,.,.
O=C(Nc1ccccc1C(=O)NC(Cc1ccccc1)C(=O)NC1CCCCCC1)c1ccccc1 (stereo not drawn),-1,-2,1,-9,-5,-5,.,.
c1ccc2c(c1)[nH]c1c(N3CCOCC3)ncnc12,0,-2,-12,18*,1,0,8,20
CCOC(=O)/C(=C\c1ccccc1)C(=O)CCN1CCOCC1,-2,-4,3,.,-26,3,.,.
CC[n+]1ccc(/C=C/c2c[nH]c3ccccc23)cc1,-22,-120,-14,24*,-110,102*,41*,71*
CCCNS(=O)(=O)c1ccc(OCC(=O)Nc2ccc3c(c2)OCCO3)cc1,-1,-4,-1,0,-8,10,.,.
COc1cc(/C=C2\SC(=S)N(Nc3ncc(C(F)(F)F)cc3Cl)C2=O)ccc1O,-4,-21,-87,51*,1,6,129*,7
Cc1ccc(S(=O)(=O)N2CCN(Cc3cc(=O)n4ccccc4n3)CC2)c(C)c1,0,-1,-3,4,-4,-3,.,.
Fc1ccc(-c2ccnc(=S)[nH]2)cc1,1,-2,-24,40*,0,0,8,12
